The whole screen tested about 310,000 compounds, of which about 14,000 (4.5%) showed an effect of 50% or more. Effects have a minus sign here. The full list was thinned out, with strong results kept by preference.
Biological target: human ether-à-go-go-related gene (hERG) potassium channel (human, UniProt Q12809)
Assay: primary screen, population patch clamp on CHO cells stably expressing hERG; higher = less effect of the substance
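Further: peak tail current of the secondary pulse compared with the same well before compound.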

Chain of human ether-à-go-go-related gene (hERG) potassium channel (Q12809 whole entry, looked up): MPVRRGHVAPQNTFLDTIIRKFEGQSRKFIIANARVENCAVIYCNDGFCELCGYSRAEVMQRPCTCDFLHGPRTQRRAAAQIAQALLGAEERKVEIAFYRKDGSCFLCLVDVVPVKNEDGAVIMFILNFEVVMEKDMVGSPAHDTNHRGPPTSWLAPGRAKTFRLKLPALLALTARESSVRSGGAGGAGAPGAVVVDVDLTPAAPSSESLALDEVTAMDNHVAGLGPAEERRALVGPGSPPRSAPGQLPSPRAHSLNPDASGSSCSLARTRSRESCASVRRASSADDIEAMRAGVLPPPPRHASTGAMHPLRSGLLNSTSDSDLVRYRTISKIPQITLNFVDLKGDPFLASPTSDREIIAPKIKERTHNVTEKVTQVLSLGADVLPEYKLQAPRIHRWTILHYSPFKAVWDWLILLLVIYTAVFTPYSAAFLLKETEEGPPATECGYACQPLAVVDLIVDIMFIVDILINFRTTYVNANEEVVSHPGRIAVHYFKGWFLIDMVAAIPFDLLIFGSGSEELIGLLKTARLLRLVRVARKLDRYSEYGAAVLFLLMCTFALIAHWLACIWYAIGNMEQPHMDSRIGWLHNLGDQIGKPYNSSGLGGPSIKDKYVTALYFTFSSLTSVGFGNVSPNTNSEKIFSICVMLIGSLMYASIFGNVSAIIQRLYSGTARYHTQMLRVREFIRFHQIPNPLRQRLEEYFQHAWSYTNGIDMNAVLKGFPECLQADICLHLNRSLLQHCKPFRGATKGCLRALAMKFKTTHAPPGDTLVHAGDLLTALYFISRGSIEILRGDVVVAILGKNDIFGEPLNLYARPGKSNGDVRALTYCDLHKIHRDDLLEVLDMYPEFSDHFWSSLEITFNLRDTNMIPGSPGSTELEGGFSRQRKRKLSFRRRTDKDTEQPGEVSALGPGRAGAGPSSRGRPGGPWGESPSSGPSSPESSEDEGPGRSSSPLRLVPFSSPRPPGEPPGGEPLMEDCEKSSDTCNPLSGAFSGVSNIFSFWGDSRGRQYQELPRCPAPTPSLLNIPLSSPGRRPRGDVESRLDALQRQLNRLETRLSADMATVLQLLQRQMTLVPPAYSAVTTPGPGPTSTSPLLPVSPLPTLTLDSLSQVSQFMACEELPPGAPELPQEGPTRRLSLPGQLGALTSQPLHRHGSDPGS

Structure (SMILES)	hERG current change (%, negative = inhibition) at 10uM
COc1ccccc1N1CCN(C(=O)CCN2C(=O)c3cccc4cccc(c34)C2=O)CC1	15.5%
CCOC(=O)C1CCCN(C(=O)c2ccc(CS(=O)(=O)c3ccc(C)cc3)o2)C1 (centres unmarked)	-20.4%
Cc1ccc(C(=O)CSc2nnc(-c3ccco3)n2Cc2ccccc2)cc1	-17.8%
c1ccc(C2=Nn3c(nnc3-c3cccnc3)SC2)cc1	-25.4%
Cc1nc2sc(C(c3ccc(Cl)cc3)N3CCN(C(=O)c4ccco4)CC3)c(O)n2n1 (centres unmarked)	-60.1%
Cc1ccccc1CN1C[C@@H]2C[C@@H](c3cn[nH]c3-c3ccccc3)N3CCC[C@@]23C1=O	-5.95%
COc1ccc(CCN2C(=O)N[C@@H](CCC(=O)O)C2=O)cc1	19%
CC(/C=N/NC(=O)CNc1n[nH]c(=O)[nH]c1=O)c1ccccc1 (centres unmarked)	2.52%
Cc1ccc(-c2noc(-c3ccccc3C(=O)N3CCN(C)CC3)n2)cc1	-51.2%
COC(=O)c1cccc(NS(C)(=O)=O)c1	12.9%
CCCn1c2c(c(O)c(C(=O)NCc3ccccc3)c1=O)CCCC2	17%
Cc1ccc(NC(=O)CSc2nnc(-c3cccnc3)n2CCN2CCCCC2)cc1	-69%
c1ccc(CNCC2COc3ccccc3O2)cc1 (centres unmarked)	8.17%
Cc1ccc(-c2nnc(SCC(=O)N/N=C/c3ccc(C)s3)n2-c2ccc(C)cc2)cc1	-17.4%
O=C(CSc1n[nH]c(-c2ccncc2)n1)Nc1ccc(Br)cc1	-2.1%
CCN1CCN(CC(O)COc2cccc(OC)c2)CC1.Cl (centres unmarked)	3.43%
O=C(COC(=O)C(Cc1ccccc1)NC(=O)c1ccc(Cl)cc1)c1ccc(Cl)cc1 (centres unmarked)	-27.3%
CCCCNc1ccc(S(N)(=O)=O)cc1[N+](=O)[O-]	-0.608%
O=C(Nc1ccccc1C(=O)Nc1ccccn1)c1ccc([N+](=O)[O-])cc1	-18%
Cc1ccc(Nc2nc(N)nc(CN3CCN(Cc4ccc5c(c4)OCO5)CC3)n2)c(C)c1	-76.9%
Cc1cc(F)ccc1NC(=O)c1ccc(NS(=O)(=O)c2cc(C(C)(C)C)ccc2C)cc1	0.887%
COc1cc(NC(=O)CSc2nc(C)c(C)c(C)n2)c(C)cc1[N+](=O)[O-]	0.898%
Cc1ccccc1-c1ncc(CN2CCC(CO)(CCCc3ccccc3)CC2)cn1	-10.9%

Structure (SMILES)	hERG current change (%, negative = inhibition) at 10uM
CN1CCN(C(CNC(=O)c2ccc(Br)o2)c2ccc(F)cc2)CC1 (centres unmarked)	-17.5%
C=CCn1c(O)c(C(C)=NCCCN(C)C)c(=O)[nH]c1=O	5.49%
O=C(CCCc1ccccc1)c1ccccc1	18.5%
CC(C)Cn1c(N2CCN(CC(=O)Nc3ccc(Cl)cc3)CC2)nc2ccccc21	-70.5%
Cc1ccc(S(=O)(=O)N2CCOCC2)cc1C(=O)NCCCn1ccnc1	15.6%
COc1ccccc1NC(=S)N(Cc1cccnc1)Cc1ccco1	-33.6%
O=C(Cc1ccccc1[N+](=O)[O-])NC1CCN(Cc2ccccc2)CC1	-1.68%
CCN(CC)CCn1c2ccccc2c2cnc(N)c(C#N)c21	-60.5%
CN1C2CCC1CC(NC(=O)CSCc1ccc(Cl)cc1Cl)C2 (centres unmarked)	-57.4%
CCOc1cc(CN2CCCC(CO)(Cc3ccc(F)cc3F)C2)ccc1OC (centres unmarked)	-55.9%
O=C(CN(c1cccc([N+](=O)[O-])c1)S(=O)(=O)c1ccccc1)NCc1cccnc1	-42.2%
O=C(CN1CCN(c2ccccn2)CC1)Nc1ccc([N+](=O)[O-])cc1C(=O)Nc1ccccc1F	-34.7%
CC(C)(C)[C@H]1CCC(=O)N([C@H](CSc2ccccc2)Cc2ccccc2)CC1	-3.06%
CN(C(=O)COC(=O)c1ccc(-c2ccc(O)cc2)cc1)C1CCS(=O)(=O)C1 (centres unmarked)	10.8%
Cc1cc([N+](=O)[O-])nn1CCCC(=O)NCc1ccc(F)cc1	-0.962%
COc1ccc(CNC(=O)C(=O)NCC2OCCN2S(=O)(=O)c2cccs2)cc1 (centres unmarked)	-4.34%
CCOc1nc2cnccc2n(CC(=O)Nc2ccccc2F)c1=O	26.4%
CC(CC(=O)NC1CCCCC1)S(=O)(=O)c1ccc2c(c1)CCN2C(=O)C1CC1 (centres unmarked)	28.2%
CCOC(=O)c1sc2nc(SCC(=O)N(CC)CC)n(CCCN3CCCC3=O)c(=O)c2c1C	-32.4%
O=C(NCCOc1ccc(Cl)cc1)C1CC(=O)N(c2ccc3c(c2)OCCO3)C1 (centres unmarked)	-27.9%
CC(Sc1nncn1C)C(=O)Nc1ccccc1-c1ccccc1 (centres unmarked)	8.27%
CCN=C(Nc1ccc(Cl)cc1)c1cccnc1	-2.16%
Cc1ccc(SCc2cc(=O)c3c(=O)n(-c4ccccc4)[nH]c3[nH]2)cc1	7.34%

Structure (SMILES)	hERG current change (%, negative = inhibition) at 10uM
CCOC(=O)c1c(CSc2ccsc2)n(C)c2cc(Br)c(O)c(CN(C)C)c12.Cl	-84.2%
O=C(OCc1ccc([N+](=O)[O-])cc1)C1CC(=O)N(Cc2ccccc2Cl)C1 (centres unmarked)	-66.4%
COc1ccc(C(=O)CN2C3=NCCCN3c3ccccc32)cc1OC	-36.5%
CCOC(=O)C1CCN(c2c(NCc3ccc(N(C)C)cc3)c(=O)c2=O)CC1	-5.97%
CC(=O)Nc1ccc(NC(=O)COC(=O)c2cc([N+](=O)[O-])ccc2N2CCOCC2)cc1	0.326%
Cc1ccc(C(=O)NCCN2CCNC2=O)cc1	12.9%
O=C(CCN1CCN(c2ccccc2)CC1)NNC(=O)Cc1ccccc1Cl	5.76%
CCc1nn(CC(=O)NCCCN(CC)CC)c(=O)c2cc3sc(C)cc3n12	7.73%
CN1CCN(C(CNC(=O)Nc2ccc(Cl)cc2)c2ccc(F)cc2)CC1 (centres unmarked)	-56.3%
COc1ccc2nc(SC)cc(C)c2c1	16.5%
O=C(CN1CCN(S(=O)(=O)c2ccc(Br)cc2)CC1)Nc1ccc(F)cc1	-67.8%
COc1ccc(N(CC(=O)NC2CCCC2)S(=O)(=O)c2c(C)[nH]c(=O)[nH]c2=O)cc1	10.2%
O=C1N/C(=C\c2ccc(O)cc2)C(=O)c2ccccc21	-1.53%
COc1cc(NC(=O)CSc2c3c(nc4ccccc24)CCC3)cc(OC)c1OC	-7.51%
CC(=O)c1c(C)[nH]c(C(=O)CSc2nnc(-c3cccs3)n2Cc2ccccc2)c1C	-25.6%
COc1ccc(OCCn2c(=O)sc3ccccc32)cc1	-8.81%
CCOc1ccc(OCC(=O)Nc2ccc(S(=O)(=O)Nc3cc(C)nc(C)n3)cc2)cc1	16.4%
Cc1ccc(NC(=O)CSCC(=O)Nc2cc(Cl)ccc2N2CCOCC2)cc1	-14.8%
COc1ccccc1CN1C2CCCC1CC(NC(=O)/C=C/c1ccccc1)C2 (centres unmarked)	-59.4%
NC(=O)CSc1nc2sc(-c3ccccc3)cc2c(=O)n1N	11%
CN(CC(=O)N1CCN(c2ccccn2)CC1)S(=O)(=O)c1cccc2nsnc12	-23.6%
C/C(=N\Nc1ncc(Cl)cc1Cl)c1ccc(OC(F)F)cc1	-50.2%
COc1ccc(Br)cc1/C=C(\C(=O)O)c1ccc(S(=O)(=O)N2CCCCC2)s1	0.483%

Structure (SMILES)	hERG current change (%, negative = inhibition) at 10uM
Cl.OC1(c2ccc3ccccc3c2)CCN(Cc2ccccc2)C1 (centres unmarked)	-57.1%
COc1ccc(Nc2nc(N)nc(CSC(=S)N3CCC(C)CC3)n2)cc1	-5.86%
Cc1cccc(N=c2oc3cc(O)ccc3cc2C(N)=O)c1	-17.3%
CC(=O)N1CC(=O)Nc2ccc(C)cc2C1c1ccccc1 (centres unmarked)	14.7%
O=C(NC1CCCN(Cc2ccc(Cl)cc2)C1)c1c(F)cccc1F (centres unmarked)	-15.7%
O=C(NCC1CCCO1)c1ccc2ccccc2n1 (centres unmarked)	-3.04%
COC(=O)C1=C(c2ccccc2OCc2ccccc2)C[C@@H]2CC[C@H]1N2C(=O)NCc1ccc(N(C)C)cc1	10.9%
CCC1CSC(Nc2ccc(C(=O)/C=C/c3cccc(C)c3)cc2)=N1 (centres unmarked)	14.4%
COc1ccc(S(=O)(=O)N2CCC(C(=O)NCc3ccco3)CC2)cc1C	8.26%
CC1(C)CC(=O)C(C=NCCN2CCN(C3CC(=O)N(c4ccc(Br)cc4)C3=O)CC2)=C(O)C1 (centres unmarked)	-19.3%
CCCCn1c(O)c(C=NC2CCCCC2N)c(=O)[nH]c1=O (centres unmarked)	5.96%
CN(C)c1ccc(/C=N/NC(=O)c2sccc2-n2cccc2)cc1	12.2%
COCCNC(=O)CCc1nnc(Cc2ccc(-c3ccccc3)cc2)o1	14.5%
COC(=O)c1cc(Nc2cc(C)c3ccc(O)cc3n2)cc(C(=O)OC)c1	6.58%
CCCNc1nc(C)nc2c1cnn2CCc1ccccc1	-12.8%
CN(C)CCN(C(=O)c1ccc(S(=O)(=O)N(C)c2ccccc2)cc1)c1nc2cc3c(cc2s1)OCCO3.Cl	-1.95%
CCOC(=O)C1=C(C)NC(=S)NC1c1ccc(OCC(=O)N2CCCCCC2)c(OC)c1 (centres unmarked)	14.2%
Cc1ccc(C(=O)NC(=S)NCCCN2CCOCC2)cc1	-7.43%
O=C(Cc1cccs1)N1CCN(c2ccc([N+](=O)[O-])cc2)CC1	-66.1%
O=C1C2C(c3ccccc3)CC=CC2[C@H](c2ccc(C(F)(F)F)cc2)N1Cc1ccccc1 (some centres unmarked)	-2.51%
O=C(Nc1c2c(nn1-c1ccccc1)CS(=O)C2)c1ccc(Br)o1 (centres unmarked)	1.07%
CN(Cc1nc2ccccc2[nH]1)C(=O)C1CCC(=O)N(CCc2cccc(F)c2)C1 (centres unmarked)	4.23%
Nc1sc(-c2ccccc2)n[n+]1Cc1cccc2cccnc12.[Br-]	-66.7%
